According to PubChem BioAssay:
Values without a mark were called inactive. No rule for the calls is given here.

What follows are compounds tested against Pantothenate synthetase (Mycobacterium tuberculosis (strain ATCC 25618 / H37Rv)) (UniProt P9WIL5) (assay: Coupled enzyme confirmation of inhibitors against recombinant Mtb PanC (AID 375;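 also: 0% = full reaction with vehicle and 100% = no enzyme background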)). Details: coupled enzyme assay; at 10 µM, hits give high values.
Pantothenate synthetase (Mycobacterium tuberculosis (strain ATCC 25618 / H37Rv)), sequence (P9WIL5 whole entry, looked up): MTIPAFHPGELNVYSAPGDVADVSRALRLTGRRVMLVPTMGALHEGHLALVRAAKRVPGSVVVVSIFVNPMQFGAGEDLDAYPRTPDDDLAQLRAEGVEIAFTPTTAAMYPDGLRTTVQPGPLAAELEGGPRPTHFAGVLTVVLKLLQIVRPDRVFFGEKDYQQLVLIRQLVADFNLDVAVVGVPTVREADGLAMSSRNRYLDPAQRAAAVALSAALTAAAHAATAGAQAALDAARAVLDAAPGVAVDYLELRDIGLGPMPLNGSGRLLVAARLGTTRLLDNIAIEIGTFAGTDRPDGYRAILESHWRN
For `Cc1ccc(S(=O)(=O)N2CCN(C(=O)c3cc(=O)[nH]c4ccccc34)CC2)c(C)c1`, the inhibition was 3%.
`Fc1cc(F)c(F)c(SCCc2ccncc2)c1F` was tested, and the inhibition was 0%.
`O=S(=O)(c1ccccc1)N1CCN(S(=O)(=O)c2ccccc2)C1` gave an inhibition of 0%.
In the case of `COC(=O)c1cn(C(=O)c2ccc(Br)o2)c2ccccc12`, the inhibition was 0%.
Compound `Cc1ccc(-n2ncc3c(=O)n(CC(=O)NCc4ccco4)cnc32)cc1` has an inhibition of 0%.
For `CCn1c(=N)n(CC(O)COc2cccc(C)c2)c2ccccc21` (configuration not stated), the inhibition was 4%.
For `COc1ccc(NC(=O)CN2CCN(CC(=O)Nc3cc(OC)cc(OC)c3)CC2)cc1`, the inhibition was 8%.
`NC(=O)N1c2ccccc2C=Cc2ccccc21` gave an inhibition of 0%.
`COc1ccccc1-c1cn[nH]c(=S)n1` showed an inhibition of 11%.
With `Cc1nc2sc(C(c3cccs3)N3CCOCC3)c(O)n2n1` (configuration not stated) the inhibition was 0%.
With `CCn1nnc(NC(=O)c2ccc(-c3ccc(Cl)cc3)o2)n1` the inhibition was 2%.
`O=C(Nc1ccccc1-c1ccccc1)NC1CCN(C(=O)N2CCOCC2)CC1` gave an inhibition of 0%.
For `CSc1nc(N)nc(SCCS(=O)(=O)c2ccc(Cl)cc2)c1C#N`, the inhibition was 0%.
Compound `CCN(CC)CCCN1C(=O)C(O)=C(C(C)=O)C1c1cccc(OC)c1` (configuration not stated) has an inhibition of 0%.
For `CCOC(=O)C(NC(=O)c1ccccc1)(Nc1cc(C)on1)C(F)(F)F` (configuration not stated), the inhibition was 0%.
`CCCc1cc(C(=O)Nc2ccc(C(C)=O)cc2)no1` was tested, and the inhibition was 0%.
With `Cn1c(=O)c(=O)n(C)c2cc(S(=O)(=O)CCC(=O)N3CCOCC3)ccc21` the inhibition was 0%.
